Measurements from PubChem BioAssay AID488890 (Southern Research Specialized Biocontainment Screening …, 2010).
The campaign covered roughly 320,000 compounds. About 1,300 (0.41%) were called active. About 3% were inconclusive and are not listed. No rule for the calls is given here. These entries were drawn from the full list. Measured potencies and affinities stand elsewhere.

Assay: growth inhibition of non-replicating M. tuberculosis (AID 488890);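 also: plate controls were DMSO cells for no effect and high antibiotic wells for full effect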
Conditions: Mycobacterium tuberculosis non-replicating, at 25 µM, stronger effect = higher value

Structure (SMILES)	inhibition
O=C(Nc1ccc(N2CCN(C(=O)c3ccccc3)CC2)cc1)c1ccc2c(c1)OCO2	13.6%
CCOC(=O)N1CCC(NS(=O)(=O)c2cc3c(cc2C)NC(=O)CO3)CC1	8.95%
CCOC(=O)N1CCC(NC(=O)CN(C)S(=O)(=O)c2cc3c(cc2Cl)NC(=O)CO3)CC1	31.8%
O=C1NCC(O)=C1C=NCCO	-6.04%
Oc1ccccc1N=Cc1ccc[nH]1	72.2%
CCOc1ccc(NC(=O)CSc2nc(-c3cccs3)cc(C(F)(F)F)n2)c([N+](=O)[O-])c1	7.92%
CCN(CC)C(=O)CSc1nc2c(c(-c3cccnc3)c1C#N)CCCC2	24%
CN(c1ccccc1)S(=O)(=O)c1ccc(C(=O)OCC(=O)NCc2ccco2)cc1	18.2%
Cc1cc(C(=O)N/N=C/c2ccc([N+](=O)[O-])cc2)c(C)o1	-13.2%
O=C(N/N=C/c1ccc([N+](=O)[O-])o1)c1ccccc1NS(=O)(=O)c1cccs1	48%
Cc1ccc(/C=N/NC(=O)c2cc(C)oc2C)o1	3.1%
O=C(N/N=C/c1ccc([N+](=O)[O-])cc1)c1cc2ccccc2o1	6.74%
Nc1nonc1C(=O)N/N=C/c1ccc(Br)o1	-9.49%
O=C(N/N=C/c1ccc([N+](=O)[O-])cc1)c1ccc(NS(=O)(=O)c2cccs2)cc1	17.2%
Nc1nonc1C(=O)N/N=C/c1ccc(-c2cccc([N+](=O)[O-])c2)o1	-4.42%
O=C(N/N=C/c1cccc([N+](=O)[O-])c1)c1cc2ccccc2o1	21.7%
O=S(=O)(Nc1nc2ccccc2nc1Cl)c1ccc2ccccc2c1	47.8%
Cc1ccc(NC(=O)COC(=O)C2CCN(c3ccc(C(F)(F)F)cn3)CC2)cc1C	14.8%
N#Cc1nc(N2CCCCC2)nc(N2CCOCC2)n1	13.1%
C=CCn1c(CNC(=O)c2ccco2)nnc1SCC(=O)c1ccccc1	12.6%
CCCn1c(=O)c(C(=O)NNS(=O)(=O)c2ccc(Cl)cc2)c(O)c2ccccc21	30.4%
COc1cc(/C=N\Nc2nncn2N)ccc1OC(C)=O	8.91%
COc1ccc(S(=O)(=O)NC(CC(=O)NCCc2ccc(OC)c(OC)c2)c2ccco2)cc1 (stereo not drawn)	-6.87%

Structure (SMILES)	inhibition
COCCSc1ccccc1C(=O)N1CCC(Cc2ccccc2)CC1	12.1%
O=C(N/N=C/c1ccncc1)c1sc2ccccc2c1Cl	67.1%
O=C(N/N=C/c1ccc([N+](=O)[O-])o1)c1ccc(O)cc1	76.5%
CCN(CC)C(=O)Cn1cc(S(=O)(=O)CC(=O)Nc2ccc(F)cc2)c2ccccc21	-1.96%
C/C(=N\NC(=O)c1ccccc1[N+](=O)[O-])c1c(O)cc(C)oc1=O	11.3%
C/C(=N\NC(=O)c1cccnc1)c1c(O)cc(C)oc1=O	-4.46%
C/C(=N\NC(=O)c1ccccc1O)c1c(O)cc(C)oc1=O	76.5%
CCc1ccccc1N/N=C(/C)c1c(O)cc(C)oc1=O	19.8%
C/C(=N\Nc1ccccc1)c1c(O)cc(C)oc1=O	54.3%
CCCCCCCCC(=O)N/N=C(\C)c1ccco1	-9.44%
CCc1ccc(OCC(=O)N/N=C(\C)c2ccc(O)cc2O)cc1	69%
CCCCCC(=O)c1ccc(O)cc1O	44.3%
C/C(=C\c1ccccc1)CN1CCC(C(=O)N2CCCC(C)C2)CC1 (stereo not drawn)	22.3%
COc1ccc(S(=O)(=O)N(C)C[C@H]2Oc3ccc(NS(=O)(=O)c4cn(C)cn4)cc3C(=O)N([C@H](C)CO)C[C@@H]2C)cc1	-5.84%
O=C(CCc1nnc2ccc(NCc3ccco3)nn12)N1CCN(c2ccccc2F)CC1	28.5%
O=C(COc1ccccc1)Nc1ccc(Cl)cc1Cl	72.1%
Cn1cnc2cc(NS(=O)(=O)c3ccc(Br)cc3)ccc21	-3.25%
O=C(CCC(=O)c1ccc(F)cc1)OCc1nnc(-c2ccc([N+](=O)[O-])cc2)o1	37%
Cc1cc(C(=O)N/N=C2\CCCc3ccccc32)c(C)o1	8.07%
CC(C)c1ccc2[nH]c3c(c2c1)[C@@H]1CCN2C(=O)CCC[C@H](C3)[C@H]12	18.1%
Cc1c(NS(=O)(=O)c2ccc(N=NN(C)C)cc2)c(=O)n(-c2ccccc2)n1C	-13.3%
COc1ccc2sc(-c3ccccc3OC)c(-c3ccc4c(c3)OCCO4)c2c1	17.4%
O=C1NC(=O)/C(=C/c2ccco2)N1	-3.62%

Structure (SMILES)	inhibition
CSc1c2c(nc3ncnn13)CCC2	-27.5%
CC(C)CC1=NN(C(=O)c2ccncc2)C(O)(C(F)(F)F)C1 (stereo not drawn)	47.5%
Cc1ccc(C(=O)N2N=C(c3ccccc3)CC2(O)C(F)(F)F)o1 (stereo not drawn)	58.8%
Cc1ccc(C2=NN(C(=O)c3ccco3)C(O)(C(F)(F)F)C2)cc1 (stereo not drawn)	71.2%
O=C(c1ccco1)N1N=C(c2ccc(Br)cc2)CC1(O)C(F)(F)F (stereo not drawn)	29.3%
CCOC(=O)/C(=N\Nc1ccccc1Cl)N1CCN(c2ccccc2OC)CC1	19%
c1ccc(-n2cnc3cc(NCc4cccs4)ccc32)cc1	28.9%
COc1ccc2nc(NC(=O)c3ccccc3-c3ccccc3C(=O)O)sc2c1	76.6%
Cc1ccc(C(=O)O)c(C(=O)Nc2nc3ccccc3s2)c1	11.2%
O=C(COC(=O)c1ccccc1C(=O)c1ccccc1)NCc1ccc(F)cc1	31.8%
O=C(CCc1ccccc1)N1CCN(c2ccc(F)cc2)CC1	73.8%
O=C(CCC(=O)N1CCN(c2ccccc2F)CC1)N1CCN(c2ccccc2)CC1	45%
COC(=O)c1ccccc1NC(=O)CN1C(=O)CSC1=O	-0.76%
COCCNCC(O)CON=C1c2ccccc2-c2ccccc21 (stereo not drawn)	54.3%
CC(C)(C)NCC(O)CON=C1c2ccccc2-c2ccccc21 (stereo not drawn)	65.3%
COc1ccc(-c2csc3ncnc(N4CCN(c5cccc(C)c5C)CC4)c23)cc1	11.9%
O=C(NCCN1CCOCC1)C1CCN(S(=O)(=O)N2CCCCC2)CC1	-2.95%
CCOC(=O)N1CCN(S(=O)(=O)c2ccc(C(=O)N(CCCN(C)C)c3nc4ccc(OC)cc4s3)cc2)CC1	3.45%
C/C(=C\C(=O)c1ccccc1)Nc1ccc(O)cc1	29.4%
COc1ccc(OC)c(N/C(C)=C/C(=O)c2ccncc2)c1	0%
COc1ccc(C(=O)c2c3ccc(OC)cc3[n+]([O-])n2Cc2ccc(C(N)=O)cc2)cc1	17.1%
COc1ccc(-c2nnc(SCC(=O)N(C)C3CCS(=O)(=O)C3)n2C(C)C)cc1 (stereo not drawn)	-12.8%
